Test results reported in PubChem BioAssay.
Calls of active or inactive are those of the source.

How the values were obtained:
[1] = test system: Plasmodium falciparum Sir2 (PF13_0152, Sir2A); test: pfSir2 binders on small-molecule microarrays, primary screen, biochemical, small-molecule microarray, 635 nm fluorescence (AID 1098); settings: small-molecule microarray binding, fluorescence 635 nm; higher = more signal;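 also: score merges spot fluorescence intensity with its signal-to-noise ratio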
[2] = small-molecule microarray binders of probe aDKK1, primary screen, biochemical, biotinylated probe, 635/667 nm fluorescence (AID 1099); settings: higher = more signal;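 also: score merges 667nm spot fluorescence with signal to noise across triplicate slides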
[3] = small-molecule microarray binders of probe aCHRDL2, primary screen, biochemical, biotinylated probe, 635/667 nm fluorescence (AID 1100); settings: higher = more signal
[4] = splicing luciferase reporter signal modulators, primary screen, spliceosome inhibition project, cell-based, HEK293, splice +/- reporter (AID 1101); settings: luminescence, 24 h, higher = more signal, called active from +8 up or from −8 down;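 also: HEK293 cells carrying a splicing-competent luciferase reporter gene; test concentration not given here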
[5] = target: Fibroblast growth factor 10 (Homo sapiens) (UniProt O15520); test: FGF10 binders on small-molecule microarrays, primary screen, biochemical, small-molecule microarray, 635 nm fluorescence (AID 1102); settings: FGF10 binding, fluorescence 635 nm, higher = more signal
Sequence of Fibroblast growth factor 10 (Homo sapiens) (O15520 whole entry, looked up): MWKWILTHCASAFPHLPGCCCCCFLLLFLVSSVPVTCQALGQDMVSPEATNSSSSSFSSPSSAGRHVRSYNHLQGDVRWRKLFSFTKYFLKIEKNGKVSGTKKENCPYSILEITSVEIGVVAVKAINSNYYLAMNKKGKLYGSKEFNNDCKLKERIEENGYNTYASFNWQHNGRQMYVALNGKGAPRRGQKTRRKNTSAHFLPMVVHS

[6] = test system: glycogen synthase kinase-3 (GSK3A per assay name; protocol says GSK3B); test: GSK3 binders on small-molecule microarrays, primary screen, biochemical, small-molecule microarray, 635 nm fluorescence, GSK3A (AID 1103); settings: small-molecule microarray binding, fluorescence 635 nm; higher = more signal; also: the record names both GSK3A and GSK3B
[7] = target: Epidermal growth factor receptor (Homo sapiens) (UniProt P00533); test: EGFR binders on small-molecule microarrays, primary screen, biochemical, small-molecule microarray, 635 nm fluorescence (AID 1104); settings: EGFR binding, higher = more signal;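 also: score merges 667 nm emission intensity with spot signal to noise over triplicate slides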
Sequence of Epidermal growth factor receptor (Homo sapiens) (P00533 whole entry, looked up): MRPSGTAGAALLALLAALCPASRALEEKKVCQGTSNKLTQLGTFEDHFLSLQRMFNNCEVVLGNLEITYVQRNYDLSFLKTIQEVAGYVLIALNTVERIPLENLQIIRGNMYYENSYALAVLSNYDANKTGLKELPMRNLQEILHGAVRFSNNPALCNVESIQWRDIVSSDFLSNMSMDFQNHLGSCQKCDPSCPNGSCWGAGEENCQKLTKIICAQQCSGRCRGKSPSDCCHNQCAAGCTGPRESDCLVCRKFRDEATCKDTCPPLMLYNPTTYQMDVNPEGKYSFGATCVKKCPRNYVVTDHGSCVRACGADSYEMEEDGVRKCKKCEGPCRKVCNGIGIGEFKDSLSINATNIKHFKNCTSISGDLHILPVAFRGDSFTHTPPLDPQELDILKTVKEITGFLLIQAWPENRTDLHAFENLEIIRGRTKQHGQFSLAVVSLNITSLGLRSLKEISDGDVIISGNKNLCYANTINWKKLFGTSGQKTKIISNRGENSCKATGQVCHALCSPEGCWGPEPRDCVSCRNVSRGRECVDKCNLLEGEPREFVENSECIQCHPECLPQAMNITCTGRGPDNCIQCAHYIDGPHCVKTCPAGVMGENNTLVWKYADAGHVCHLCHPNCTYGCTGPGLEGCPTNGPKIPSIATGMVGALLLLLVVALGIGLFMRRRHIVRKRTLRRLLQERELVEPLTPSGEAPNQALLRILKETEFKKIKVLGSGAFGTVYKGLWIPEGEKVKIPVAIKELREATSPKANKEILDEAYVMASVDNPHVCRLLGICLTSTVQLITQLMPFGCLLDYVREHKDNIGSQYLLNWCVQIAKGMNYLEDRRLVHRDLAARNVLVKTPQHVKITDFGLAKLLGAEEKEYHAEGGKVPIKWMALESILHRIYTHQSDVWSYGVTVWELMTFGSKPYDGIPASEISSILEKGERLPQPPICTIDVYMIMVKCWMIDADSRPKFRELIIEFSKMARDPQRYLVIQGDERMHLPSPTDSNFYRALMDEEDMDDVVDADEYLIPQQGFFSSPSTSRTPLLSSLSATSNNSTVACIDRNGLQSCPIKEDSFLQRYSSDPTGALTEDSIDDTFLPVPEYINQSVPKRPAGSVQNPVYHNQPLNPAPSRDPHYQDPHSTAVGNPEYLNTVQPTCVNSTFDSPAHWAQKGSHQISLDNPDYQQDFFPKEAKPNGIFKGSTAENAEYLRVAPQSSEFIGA

[8] = target: Follistatin-related protein 3 (Homo sapiens) (UniProt O95633); test: FSTL3 binders on small-molecule microarrays, primary screen, biochemical, small-molecule microarray, 635 nm fluorescence (AID 1105); settings: FSTL3 binding, higher = more signal;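 also: score merges emission near 667 nm and signal to noise per printed spot across three slides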
Sequence of Follistatin-related protein 3 (Homo sapiens) (O95633 whole entry, looked up): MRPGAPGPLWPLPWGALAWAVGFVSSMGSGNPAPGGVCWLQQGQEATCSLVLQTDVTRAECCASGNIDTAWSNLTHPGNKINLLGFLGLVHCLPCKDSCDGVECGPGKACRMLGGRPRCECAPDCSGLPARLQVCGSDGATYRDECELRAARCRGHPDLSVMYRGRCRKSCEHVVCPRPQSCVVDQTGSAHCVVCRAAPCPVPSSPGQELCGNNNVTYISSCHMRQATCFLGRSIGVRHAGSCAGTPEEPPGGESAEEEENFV

[9] = target: Dickkopf-related protein 1 (Homo sapiens) (UniProt O94907); test: DKK1 binders on small-molecule microarrays, primary screen, biochemical, small-molecule microarray, 635 nm fluorescence scan (AID 1106); settings: DKK1 binding, higher = more signal;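 also: score merges emission near 667 nm with signal to noise over three replicate slides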
Sequence of Dickkopf-related protein 1 (Homo sapiens) (O94907 whole entry, looked up): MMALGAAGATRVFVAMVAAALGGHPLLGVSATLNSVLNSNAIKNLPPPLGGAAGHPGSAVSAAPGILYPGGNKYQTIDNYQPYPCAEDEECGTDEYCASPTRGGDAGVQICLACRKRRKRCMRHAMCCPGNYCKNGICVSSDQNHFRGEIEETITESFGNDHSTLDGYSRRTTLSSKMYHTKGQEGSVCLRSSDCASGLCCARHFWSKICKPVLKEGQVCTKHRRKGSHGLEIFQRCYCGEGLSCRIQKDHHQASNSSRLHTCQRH

[10] = test system: Inhibin beta A chain (activin A); test: INHBA (activin A) binders on microarrays, primary screen, biochemical, small-molecule microarray, 635 nm fluorescence scan (AID 1107); settings: small-molecule microarray binding, higher = more signal;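 also: mouse activin A protein probed at 4.33 µg/mL on printed slides; score merges bound-protein fluorescence near 667 nm with spot signal-to-noise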
[11] = test system: Human papillomavirus type 1a protein E7 (residues 44-93); test: HPV1a E7 fragment binders on microarrays, primary screen, biochemical, small-molecule microarray, residues 44-93, 635 nm fluorescence (AID 1108); settings: small-molecule microarray binding, fluorescence 635 nm; higher = more signal;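 also: E7 fragment applied at 1 µg/mL in TBST for 1 h at 4 C; score combines spot fluorescence with its signal to noise ratio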
[12] = modulators of HCV replicon luciferase signal, primary screen, HCV replication inhibitor project, Huh7 cells, luciferase reporter (AID 1109); settings: 48 h, higher = more signal;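 also: huh7 hepatoma cells harbouring a luciferase neomycin HCV replicon reporter; luciferase luminescence as measure of HCV replicon replication; test concentration not given here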
[13] = target: Left-right determination factor 2 (Homo sapiens) (UniProt O00292); test: LEFTY2 binders on small-molecule microarrays, primary screen, biochemical, small-molecule microarray, 635 nm fluorescence scan (AID 1110); settings: LEFTY2 binding, higher = more signal
Sequence of Left-right determination factor 2 (Homo sapiens) (O00292 whole entry, looked up): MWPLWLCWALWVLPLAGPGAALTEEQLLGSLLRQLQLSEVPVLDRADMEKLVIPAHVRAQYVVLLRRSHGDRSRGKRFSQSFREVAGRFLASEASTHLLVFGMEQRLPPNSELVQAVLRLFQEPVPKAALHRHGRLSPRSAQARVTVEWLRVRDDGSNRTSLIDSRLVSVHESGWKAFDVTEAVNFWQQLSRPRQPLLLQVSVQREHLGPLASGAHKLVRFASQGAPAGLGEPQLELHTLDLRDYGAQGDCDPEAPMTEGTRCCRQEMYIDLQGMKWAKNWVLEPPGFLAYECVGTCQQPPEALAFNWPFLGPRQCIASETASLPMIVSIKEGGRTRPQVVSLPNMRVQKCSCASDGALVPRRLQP

[14] = target: Calmodulin-1 (Homo sapiens) (UniProt P0DP23); test: CALM1 binders on microarrays, EGTA buffer, profiling panel, biochemical, small-molecule microarray, Cy5-labelled CALM1 (AID 1111); settings: Cy5-CALM1 binding fluorescence, higher = more signal;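 also: labelled calmodulin applied in Tris saline Tween buffer holding calcium plus EGTA and DTT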
[15] = target: Calmodulin-1 (Homo sapiens) (UniProt P0DP23); test: calcium-bound CALM1 binders on microarrays, profiling panel, artefact control for SMM control-protein annotation, biochemical, small-molecule microarray, Cy5-labelled CALM1, plus calcium (AID 1112); settings: Cy5-CALM1 binding fluorescence, higher = more signal;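 also: score merges spot fluorescence with signal to noise from triplicate slides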
[16] = small-molecule microarray binders of probe aWnt5a, primary screen, biochemical, biotinylated probe, 635/667 nm fluorescence (AID 1113); settings: higher = more signal;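 also: score merges 667 nm fluorescence intensity with signal-to-noise per printed feature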
[17] = small-molecule microarray binders of probe aShh, primary screen, biochemical, biotinylated probe, 635/667 nm fluorescence (AID 1114); settings: higher = more signal;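 also: probe is biotin-labelled aShh protein from a stem cell growth factor screen; measures binding of labelled protein to compounds printed on the slide; score merges feature fluorescence at 667 nm with signal-to-noise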
[18] = small-molecule microarray binders of probe aNog, primary screen, biochemical, biotinylated probe, 635/667 nm fluorescence (AID 1115); settings: higher = more signal;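 also: probe is biotinylated aNog protein used at 0.15 µg/mL for 1 h at 4 C; z-score combines 667 nm fluorescence of each spot with its signal to noise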
[19] = target: Torsin-1A-interacting protein 1 (Homo sapiens) (UniProt Q5JTV8); test: LAP1 binders from COS7 cell lysate, primary screen, small-molecule microarray, 635/667 nm fluorescence (AID 1116); settings: COS7-hLAP1 lysate binding, 635 nm fluorescence, higher = more signal
Sequence of Torsin-1A-interacting protein 1 (Homo sapiens) (Q5JTV8 whole entry, looked up): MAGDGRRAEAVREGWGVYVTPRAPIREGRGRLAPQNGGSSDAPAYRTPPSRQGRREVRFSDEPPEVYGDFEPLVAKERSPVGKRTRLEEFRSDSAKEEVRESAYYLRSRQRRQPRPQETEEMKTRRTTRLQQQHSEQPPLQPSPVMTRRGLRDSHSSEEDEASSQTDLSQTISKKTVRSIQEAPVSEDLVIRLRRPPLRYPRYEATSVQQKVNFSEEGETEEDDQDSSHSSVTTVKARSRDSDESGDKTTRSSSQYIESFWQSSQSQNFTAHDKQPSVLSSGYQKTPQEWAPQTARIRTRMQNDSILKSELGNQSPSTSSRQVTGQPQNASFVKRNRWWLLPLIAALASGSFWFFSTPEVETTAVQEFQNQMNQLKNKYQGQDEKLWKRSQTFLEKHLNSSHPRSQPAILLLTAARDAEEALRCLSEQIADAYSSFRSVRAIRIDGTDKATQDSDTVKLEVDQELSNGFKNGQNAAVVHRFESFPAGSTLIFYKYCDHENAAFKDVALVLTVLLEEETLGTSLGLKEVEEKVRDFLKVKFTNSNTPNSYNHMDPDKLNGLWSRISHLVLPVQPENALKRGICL

[20] = target: Alpha-bungarotoxin (Bungarus multicinctus) (UniProt P60615); test: alpha-bungarotoxin binders on microarray, profiling panel, artefact control for SMM control protein annotation, biochemical, small-molecule microarray, Alexa647 label, 635/667 nm fluorescence (AID 1117); settings: alpha-BTX-A647 binding fluorescence, higher = more signal
Sequence of Alpha-bungarotoxin (Bungarus multicinctus) (P60615 whole entry, looked up): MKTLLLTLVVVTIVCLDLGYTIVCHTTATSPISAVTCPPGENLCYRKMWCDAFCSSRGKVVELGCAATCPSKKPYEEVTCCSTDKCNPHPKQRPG

Structure (SMILES)	composite z-score [1]	composite z-score [2]	composite z-score [3]	z-score [4]	composite z-score [5]	composite z-score [6]	composite z-score [7]	composite z-score [8]	composite z-score [9]	composite z-score [10]	composite z-score [11]	z-score [12]	composite z-score [13]	composite z-score [14]	composite z-score [15]	composite z-score [16]	composite z-score [17]	composite z-score [18]	composite z-score [19]	composite z-score [20]
[N-]=[N+]=Nc1ccccc1C[C@]1(C(=O)NCC(O)CO)N=C(c2ccc(OCCCO)cc2)O[C@H]1c1ccccc1 (stereo not given in full)	0.848	0.603	0.965	-0.29 (inactive)	0.786	0.544	-0.704	-0.107	-0.735	0.537	1.45	-0.962	-1.32	1.89	0.496	-0.0924	-0.0709	-0.492	0.954	0.903
CC#CC(=O)Oc1ccc(Br)cc1C=CC(=O)OCC	-0.384	0.321	0.481	1.07 (inactive)	-0.0853	-0.108	-0.257	0.137	-0.382	1.24	1.23	-2.4	-0.034	-0.323	-0.465	-0.0154	0.42	0.302	0.286	0.683
O=C1O[C@@H](c2ccccc2)[C@@H](c2ccccc2)N2[C@@H](c3ccccc3OCCO)[C@]3(C(=O)Nc4ccc(C#CC5(O)CCCCCC5)cc43)[C@@H](C(=O)N3CCN(c4ncccn4)CC3)[C@H]12	0.448	-0.125	0.304	-0.562 (inactive)	0.878	1.06	0.301	0.463	0.439	-0.431	1.38	-2.29	0.409	0.586	0.671	-0.0165	-0.0234	0.118	1.5	0.894
CCC(CC)C(O)C1C=CC2C(=O)N(c3ccccc3)C(=O)C2N1Nc1ccccc1 (stereo not given)	1.52	1.29	1.15	-0.326 (inactive)	0.988	1.21	0.452	1.38	0.0269	0.555	1.29	0.372	0.0874	1.58	0.415	0.216	-0.16	2.01	0.671	1.02
C=CCNC(=O)[C@@H]1[C@H]2C(=O)O[C@H](c3ccccc3)[C@H](c3ccccc3)N2[C@H](c2ccc(OCCO)cc2)[C@@]12C(=O)N(C(=O)OCCOC)c1ccc(C#CCNC(N)=O)cc12	1.43	0.478	0.747	0.184 (inactive)	0.704	0.549	0.555	0.898	0.554	1.2	0.79	-0.635	0.735	0.597	0.386	0.0136	0.275	-0.42	0.55	1.53
COC(=O)[C@@]1(Cc2ccccc2)[C@H]2c3cc(C(=O)N(C)C)n(Cc4ccc(OC)c(OC)c4)c3C[C@H]2CN1C(=O)c1ccccc1	0.0313	0.905	0.94	-4.08 (inactive)	1.44	0.454	0.568	0.609	-0.833	0.67	1.46	-2.35	-0.394	1.71	0.873	0.229	0.187	2.35	1.1	1.07
CN(C)CCCC[C@@H]1NC(=O)[C@H]2C[C@@H](C(=O)NCCCCCN)[C@@H](c3cccc(OCCO)c3)N2C1=O	1.11	1.33	1.04	0.0522 (inactive)	1.2	1.06	0.0076	0.0876	0.453	1.41	0.474	0.0761	0.669	2.22	1.51	0.233	0.351	0.863	2.53	1.44
O=C1OCC=C[C@H]2OC34C=CCN(Cn5nnc6ccccc65)C(=O)[C@H]3N(CCCCCO)C(=O)[C@@H]4[C@@H]12 (stereo not given in full)	0.665	0.26	0.586	-0.313 (inactive)	-0.658	-0.614	-1.31	-0.77	-1.29	-0.212	-0.129	-0.0996	-1.3	-0.497	0.0598	0.184	-0.209	0.105	3.17	-0.464
CC(CO)N1C(=O)[C@@H]2C3C(=O)OCCC/C=C\[C@H]3OC23C=CCN(CCN2CCOCC2)C(=O)[C@@H]13 (stereo not given in full)	0.238	-0.412	-0.48	-0.669 (inactive)	0.516	0.494	-0.493	0.124	0.281	0.693	-0.201	-0.77	-0.0109	-0.514	-1.01	-0.152	0.0048	-0.272	-0.116	0.0654
C=C(CCCC)/C(=C/C[C@H](OC(C)=O)c1ccc(OCCO)cc1)c1cnc2ccccc2c1	0.641	-0.182	-0.0866	0.299 (inactive)	0.672	0.209	0.384	1.12	0.446	1.53	1.43	-2.43	0.52	-0.185	-0.378	-0.101	-0.0035	-0.483	0.491	1.85
COCCCNC(=O)[C@@]1(Sc2ccc(C)cc2)CC(=O)N(Cc2ccccc2Cl)[C@@H]1c1ccc(CO)cc1	1.36	0.0942	0.0166	-0.87 (inactive)	0.977	0.56	0.491	1.36	0.553	0.595	1.36	-1.75	0.585	0.532	-0.184	0.0706	0.275	-0.205	0.566	1.25
